Screen size: about 69,000 compounds; about 8,600 (12%) showed an effect of 50% or more. The full list was thinned out, with strong results kept by preference.
tested on: Plasmodium berghei; test: Screen against P. berghei liver stage (PbLuc), transformed with Luciferase, at 10uM; assay type: functional, HepG2; settings: tested at 10 uM

Compared with `Cc1nc(-c2ccsc2)ccc1C(=O)NC(C)CN1CCOCC1` (stereo unspecified), `Cc1nnc(C(C)NCC2(c3ccc(Cl)cc3)CCOCC2)o1` (stereo unspecified) is higher in INHIBITION: -4.43% for the first, 11.8% for the second.

Going from `O=C(c1cscn1)N1CCc2ncnc(-c3ccncc3)c2CC1` to `Cc1cnc(C(=O)N2CCC(C(=O)c3cc(F)ccc3F)CC2)cn1`, the INHIBITION falls from -7.24% to -121%.

Compared with `O=C(CSc1ccncc1)NC1CC(=O)N(CCc2ccccc2)C1` (stereo unspecified), `Cc1nccn1CC1CCN(C(=O)Cc2ccccc2)CC1` is higher in INHIBITION: -15.9% for the first, 65.9% for the second.

Compared with `CC(O)CN1CCC(CNCc2ccccc2C(F)(F)F)CC1` (stereo unspecified), `Cc1nccn1CC1CCN(C(=O)c2ccccc2)CC1` is higher in INHIBITION: 0.24% for the first, 67.4% for the second.

First: CN1CCN(C2CCN(CCCOc3ccc(F)cc3)CC2)C1=O
Second: Cn1ccnc1CN1CCN2C[C@H](Oc3cccc(F)c3)C[C@H]2C1
The INHIBITION of the first is higher: 47% for the first, 38.5% for the second.

Compared with `CCOC(=O)CNC(=O)C1OC(c2ccccc2)=NN1C(C)=O` (stereo unspecified), `CC(=O)c1cn(CCC(=O)NCCCC(=O)O)c2ccccc12` is higher in INHIBITION: -19.1% for the first, -10.2% for the second.

First: CCOC1CCN(C(=O)CN(C)c2cnccn2)CC1
Second: CC(O)CN1CCN(C(=O)CN(C)c2ccc(C#N)cn2)CC1 (stereo unspecified)
The INHIBITION of the first is higher: 26.083% for the first, 18.4% for the second.

Going from `CC(C)Nc1ccc2nc(C3CCN(C(C)C)CC3)nn2c1` to `COCCN1CCC1c1cc(NC2CCCC2)nc(C)n1` (stereo unspecified), the INHIBITION rises from -7.35% to 4.41%.

Going from `CN(C)C(=O)c1cn2cc(-c3ccccc3Cl)n(CC3CC3)c(=O)c2n1` to `CNC(=O)c1cn2cc(-c3ccccc3Cl)n(CC3CC3)c(=O)c2n1`, the INHIBITION rises from -0.273% to 33.3%.

Compared with `CCNC(=O)c1cn2cc(-c3ccccc3Cl)n(CC3CC3)c(=O)c2n1`, `Cn1cc(-c2cc(-c3cnn(C)c3)n(CC(=O)NC3CC3)n2)cn1` is lower in INHIBITION: 73.5% for the first, 44.3% for the second.

First: COCC(=O)N1C[C@@H](OCc2ccncc2)[C@@H]2OCCC[C@@H]21
Second: c1cnn(CCCO[C@@H]2CN(C3CCOCC3)[C@@H]3CCCO[C@@H]32)c1
The INHIBITION of the first is higher: 35.8% for the first, -40.9% for the second.

Compared with `Fc1cccc(O[C@@H]2C[C@H]3CN(Cc4ccncc4)CCN3C2)c1`, `Fc1cccc(O[C@@H]2C[C@H]3CN(Cc4ccccn4)CCN3C2)c1` is lower in INHIBITION: 90.7% for the first, 85.4% for the second.

Going from `c1ccc(CN2CCN3C[C@H](Oc4cncnc4)C[C@H]3C2)nc1` to `c1ccc(CN2CCN3C[C@H](Oc4cccnc4)C[C@H]3C2)nc1`, the INHIBITION rises from -8.6% to 41.2%.

Compared with `c1cc(CN2CCN3C[C@H](Oc4cncnc4)C[C@H]3C2)ccn1`, `OCCN(Cc1ccncc1)CC1(c2ccc(Cl)cc2)CCCC1` is higher in INHIBITION: -11.3% for the first, 18.3% for the second.

Compared with `Fc1ccccc1C1(CNC2CCOC3(CCOCC3)C2)CCCC1` (stereo unspecified), `Fc1ccc(C2(CNC3=NCCN3)CCCC2)cc1` is higher in INHIBITION: 14.4% for the first, 27.6% for the second.

Going from `Cc1nnc2n1CCN(c1nn3cc(C(C)(C)C)nc3s1)C2` to `CN(C)CC1CN(Cc2nnc(C(C)(C)C)o2)CCO1` (stereo unspecified), the INHIBITION falls from -1.15% to -104%.

Compared with `Cc1ccsc1C(=O)N1CC[C@H]2CO[C@H](CN(C)C)[C@H]2C1`, `Cc1nccn1CC1CCN(C(=O)c2cccs2)CC1` is higher in INHIBITION: -47.5% for the first, 14.2% for the second.

First: COCCN1Cc2ccccc2C2(CCN(S(C)(=O)=O)CC2)C1
Second: NC(=O)N1CCC2(CCN(Cc3ccccn3)C2=O)C1 (stereo unspecified)
The INHIBITION of the first is lower: -21.1% for the first, 24.5% for the second.

Compared with `O=c1[nH]c2nc(N3CCCCCC3)ncc2c(=O)n1-c1cccc(F)c1`, `Fc1ccc(C2(CNC3=NCCCN3)CCC2)cc1` is lower in INHIBITION: 21.7% for the first, -20.3% for the second.

Compared with `Cc1nccn1CC1CCCN(C(=O)c2cnn(C)c2)C1` (stereo unspecified), `Cc1nccn1CC1CCCN(C(=O)Cc2ccsc2)C1` (stereo unspecified) is higher in INHIBITION: 20.4% for the first, 42.5% for the second.

First: Cn1ccnc1N1CCN(C(=O)Cc2ccccc2)CC1
Second: CO[C@@H]1CCN(C(=O)Cc2cccc(F)c2)[C@H]1Cc1cccnc1
The INHIBITION of the first is higher: 34.2% for the first, 19.6% for the second.

Going from `CC1(C)CN(C(CNC2=NCCN2)c2ccc(Cl)cc2)CCO1` (stereo unspecified) to `Clc1ccc(C2(CNC3=NCCN3)CC2)cc1`, the INHIBITION rises from 1.84% to 56.6%.

First: Cc1nnc(C(C)NCC2(c3ccc(Cl)cc3)CCCC2)o1 (stereo unspecified)
Second: Clc1ccc(C2(CNC3=NCCN3)CCCC2)cc1
The INHIBITION of the first is lower: 18.2% for the first, 68.2% for the second.

Compared with `Clc1ccc(C2(CNC3=NCCN3)CCCCC2)cc1`, `NC(=O)CNC1(c2ccc(Br)cc2)CCOCC1` is lower in INHIBITION: 74% for the first, 19.4% for the second.

Compared with `CC(=O)N1CC(c2ccnc(Nc3nccs3)n2)C1`, `CN(C)C(=O)c1cn[nH]c1C1(C)CCN(c2ncccn2)CC1` is lower in INHIBITION: 12.6% for the first, 12.45% for the second.

First: CCc1nc(-c2cncnc2C2CCNC2)no1 (stereo unspecified)
Second: CO[C@@H]1CCN(C(=O)Cc2ccc(F)cc2)[C@@H]1Cc1cccnc1
The INHIBITION of the first is lower: 3.6% for the first, 55.4% for the second.

First: CC(NC(=O)NCCCn1cccn1)c1ccc2c(c1)OCCCO2 (stereo unspecified)
Second: COc1ccc(CC(=O)N2CC[C@@H](OC)[C@@H]2Cc2cccnc2)cc1
The INHIBITION of the first is lower: -6.7% for the first, 38.5% for the second.

First: CC(C)CN1CC(O)CN(S(=O)(=O)c2ccc(F)cc2)CC1=O (stereo unspecified)
Second: Cc1cc(C)nc(N2CCCC(C)(c3[nH]ncc3C(=O)N(C)C)C2)n1 (stereo unspecified)
The INHIBITION of the first is lower: 34.3% for the first, 53.1% for the second.

Reference: ChEMBL document CHEMBL4513216, “Probing the Open Global Health Chemical Diversity Library for Multistage-Active Starting Points for Next-Generation Antimalarials” (ACS Infect Dis, 2020)
